Screening results from PubChem BioAssay.
aSyn yeast inh = alpha-synuclein toxicity inhibition in yeast | Yeast expressing alpha-synuclein, growth rescue, BacTiter-Glo, 24 h | Potency, µM (doses to about 46.1 µM), inactives show at the top dose growth rescue (activation), actives largely listed as activators | actives 0.14% (n = 370,000) | AID 652106; also: % of control where 0% means no effect; nearly all actives have a fitted effect of over 65% in size
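Readout is rescue of growth in alpha-synuclein-expressing yeast, so inhibitors of toxicity appear as activators. Growth after 24 hr at 30 deg C in galactose medium is quantified by luminescence.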
TDP-43 yeast inh = inhibitors of TDP-43 toxicity in yeast; TDP-43 expressing yeast growth rescue, BacTiter-Glo, 24 h; Potency, µM (highest dose often 46.1 µM), inactives show top-dose growth rescue (activation), actives largely listed as activators; actives 1.8% (n = 410,000); also: % of control where 0% means no effect; nearly all actives have a fitted effect of over 50% in size
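In this qHTS, compounds that restore growth of yeast expressing TDP-43 appear as activators. Cells (OD600=0.02, galactose medium, raffinose-pregrown) are incubated with compound 24 hr at 30 deg C and growth is quantified by BacTiter-Glo.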
FUS yeast rescue = rescues growth of FUS-expressing yeast. Potency, µM (titrated, usually from 76.6 µM), most hits filed as activators. S. cerevisiae FUS-expressing, growth rescue, OD600, 24 h. actives 0.24% (n = 390,000). AID 1347120;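 also: plate controls were DMSO vehicle for no effect and reference control for full effect; nearly all actives have a fitted effect of over 55% in size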
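Absorbance at 600 nm, taken 24hr after compound addition, measured rescue of FUS-yeast growth at 30C. Induction used 2% galactose with seeding at OD 0.005. Controls: CP55940 from 92uM final, DMSO only.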
Abeta yeast res = compounds reversing amyloid beta toxicity in yeast | yeast expressing A-beta42, growth rescue, OD600, 48 h; response scale: 0% DMSO, 100% iron-clioquinol control | Potency, µM (highest dose often 46.1 µM), actives largely listed as activators | actives 0.063% (n = 410,000) | AID 1347071; also: nearly all actives have a fitted effect of over 55% in size
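Yeast A-beta toxicity model in growth medium with pinned compounds, 48 h at 30 C; growth read as absorbance at 600 nm. Normalized to FeCl3/clioquinol equimolar mix (positive) and DMSO (negative).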
* marks the source's active call; other numbers are inactive results; i = inactive; ? = inconclusive; / = no result shown; ! = a repeat was not active; [ ] = dose if it differs, or a comment. Hits are enriched below; roughly 2.1% of the tested compounds scored in any of these assays. Calls follow the shape of the dose curve; as a rule, active = well fitted curve in the direction sought with a large enough effect; inconclusive = small, poorly fitted or top-dose-only effect, or another doubt; inactive = no such curve, though single readings can be large; an effect the other way counts as inactive or inconclusive. Potency is read from the fitted curve at half-maximal effect.

SMILES | aSyn yeast inh | TDP-43 yeast inh | FUS yeast rescue | Abeta yeast res
COc1ccc(C2/C=C\CN(C(=O)CC(C)(C)C)CC(=O)N2Cc2ccc(F)cc2)cc1 (stereo unspecified) | 0.0% | 0.0% | i | i
Cc1[nH]nc2ncc(C(=O)c3ccccc3O)cc12 | -6.5% | 19.2% | 12.6µM* | i
CCC(=O)NC(=S)NNC(=O)c1ccc(OC)cc1 | 10µM* | 20.3% | i | 10µM*
CCOC(=O)N/C(N)=N/c1nc2ccccc2s1 | / | 11.2µM* | i | i
N=c1ccn(CC(=O)c2ccc(-c3ccccc3)cc2)cc1 | 1.9% | -7.0% | i | i
Cc1cc(=O)oc2cc(OCCc3ccccc3)ccc12 | 2.4% | 12.6µM* | i | i
CCN(C(=O)COC(=O)c1c(C)nn(-c2ccccc2)c1C)C1CCS(=O)(=O)C1 (stereo unspecified) | -1.2% | -9.3%[9.22 µM] | i | i
Cc1cc(NC(=O)C2CC=CCC2C(=O)O)ccc1NC(=O)c1ccccc1 (stereo unspecified) | -2.6% | -9.5% | i | i
COc1ccc(-c2nc(C)c(CCNC(=O)c3cccs3)s2)cc1OC | -14.9% | 22.4µM* | i | i
CC(C)CCn1c(CN2CCN(c3cccc(Cl)c3)CC2)nc2c1c(=O)n(C)c(=O)n2C | 4.5% | 15.8µM* | i | i
O=C(Nc1ccccn1)c1ccc(Br)s1 | -7.1% | 6.31µM* | i | i
Cc1cc(-c2csc(Nc3ccccn3)n2)ccc1F | -24.5% | 3.98µM* | i | ?
O=C(c1ccccc1)N1CCN(c2ncccn2)CC1 | 9.5% | 0.0% | i | i
CCOC(=O)c1noc2ncn(Cc3ccc([N+](=O)[O-])cc3)c(=O)c12 | / | 20µM* | i | i
Brc1ccc(OCc2nc(-c3ccccn3)n[nH]2)cc1 | ? | 15.8µM* | i | i
COc1ccc(C2=C(c3ccccc3)OC(OC)c3cc(F)ccc32)cn1 (stereo unspecified) | ? | 15.8µM* | i | ?
Cc1cccc(-n2ccnc2SCC(=O)Nc2cccc3ccccc23)c1 | 11.1% | 22.4µM* | i | i
Cc1ccc(-n2ncc3c(NC4CCCC4)ncnc32)cc1 | / | 1.26µM* | i | i
Cc1cccc(Nc2nnc(SCC(=O)Nc3ccccc3[N+](=O)[O-])s2)c1C | 3.1% | 12.6µM* | / | i
Cc1occc1C(=O)Nc1nnc(-c2cccs2)s1 | -4.8% | 1.2% | i | i
O=C(NCc1cccc(Cl)c1)c1cccc(C(F)(F)F)c1 | -0.3% | ? | i | i
COc1cccc(N/C(SC)=C(/C#N)C(=O)NCc2cccs2)c1 | -5.1% | 14.1µM* | i | i
COC(=O)c1sccc1NC(=O)Nc1ccc(C)cc1 | -43.4% | ? | i | i
C[C@H](CO)N1C[C@H](C)[C@@H](CN(C)S(=O)(=O)c2cccs2)Oc2ccc(NC(=O)Nc3ccc(C(F)(F)F)cc3)cc2C1=O | 1.0% | 4.1% | i | i
CCSc1nnc(NC(=O)CCNS(=O)(=O)c2ccccc2F)s1 | 0.0% | -2.5% | i | i
SMILES | aSyn yeast inh | TDP-43 yeast inh | FUS yeast rescue | Abeta yeast res
O=C(CSc1nccn1-c1cccc(Cl)c1)Nc1cccc(C(F)(F)F)c1 | / | 20µM* | i | ?
c1cc(N2CCCC2)ccc1C(c1nnnn1C1CCCCC1)N1CCOCC1 (stereo unspecified) | 27.3% | -7.3% | 39.8µM* | i
CC(=O)N(c1ccc2oc(=O)sc2c1)S(=O)(=O)c1cccs1 | -1.7% | 25.0% | 28.2µM* | i
Cc1onc(-c2ccccc2Cl)c1C(=O)Nc1ccc(Br)cc1 | 1.7% | 11.2µM* | i | i
CC(C)(C)C(=O)Nc1nnc(SCc2ccc(F)cc2)s1 | / | 17.8µM* | i | ?
CC(C)c1ccc(NC(=O)C2C3C=CC(CC3)C2C(=O)O)cc1 (stereo unspecified) | 3.4% | 12.6µM* | i | i
CCc1ccc(NC(=O)CCn2nc(-c3ccccc3OC)c3c(C)cc(C)nc32)cc1 | 21.8% | ? | ? | i
Nn1c(SCC(=O)Nc2cccc3ccccc23)nnc1-c1cc(-c2ccccc2)n[nH]1 | / | / | i | /
COc1ccc(-c2nc(CN3CCN(c4ncnc5ccccc45)CC3)c(C)o2)c(OC)c1 | -8.7% | 16.0% | i | i
OC(c1ccccc1)c1nc(-c2cc3ccccc3o2)cs1 (stereo unspecified) | 11.2% | 14.1µM* | i | i
CN(Cc1ccccc1)C(=O)c1ccc2c(c1)N(Cc1ccccc1F)C(=O)c1ccccc1S2(=O)=O | / | 0.5% | 31.6µM* | i
CC(C)c1ccc(/C=C(\c2nc3ccccc3[nH]2)S(=O)(=O)c2ccccc2)cc1 | 9.4% | 25.0% | i | i
Cc1cc(Cl)c2oc(C(=O)N3CCN(c4cnccn4)CC3)c(C)c2c1 | 12.0% | 5.2% | i | i
COc1ccc(Nc2ncnc3scc(-c4ccc(OC)cc4)c23)cc1 | 1.0% | 22.4µM* | / | i
O=[N+]([O-])c1cccc(-c2cc(-c3cc(Br)ccc3O)[nH]n2)c1 | -7.1% | 12.6µM* | i | i
COc1ccc2c(c1)c(=O)oc1cc(OCC(=O)NC3CC3)ccc12 | -1.2% | 8.0% | i | i
CCNC(=O)COC(=O)/C=C/c1cccc([N+](=O)[O-])c1 | 0.5% | 3.6% | i | i
O=C(COc1ccc(Cl)cc1)NCC(c1cccs1)S(=O)(=O)c1ccc(F)cc1 (stereo unspecified) | / | ? | i | i
CC(C)(C)c1ccc(C(=O)NNC(=S)NC(=O)c2cccnc2)cc1 | 11.2µM* | ? | ? | i
Cc1c(C(=O)C(=O)NCCc2ccc(S(N)(=O)=O)cc2)c2ccccc2n1C | -12.7% | -9.3% | / | i
CCOC(=O)c1oc2c(CN3CCN(C)CC3)c(O)c(CC)cc2c(=O)c1-c1nc2ccccc2s1 | -0.7% | 1.4% | i | i
CCC(C)NC(=O)CN(c1cc(Cl)cc(Cl)c1)S(C)(=O)=O (stereo unspecified) | -4.3% | 22.5% | i | i
CSc1ccc(S(=O)(=O)N2CCC(C(=O)NCCCn3ccnc3)CC2)cc1 | 0.4% | -21.0% | i | i
O=C(COC(=O)/C=C/c1ccc(Cl)cc1)NCCc1ccccc1 | -1.1% | 3.5% | i | i
CN(CCNC(=O)C1CC(=O)N(c2ccc(F)c(Cl)c2)C1)Cc1ccccc1 (stereo unspecified) | 1.0% | -2.5% | i | i
SMILES | aSyn yeast inh | TDP-43 yeast inh | FUS yeast rescue | Abeta yeast res
COc1cccc(NC(=O)Cc2ccccc2)c1 | -4.8% | -4.0% | i | i
O=C(ON=C1CCN(S(=O)(=O)c2ccccc2)CC1)c1cccc(Cl)c1 | 1.6% | ? | i | i
O=C(c1cnn(-c2ccccc2)c1)c1cc(F)ccc1O | 8.0% | 10µM* | i | i
Cc1cccc(N2CCN(C(=O)C3CCN(c4ncnc5c4nc4n5CCCCC4)CC3)CC2)c1C | 10.4% | ? | 31.6µM*! | i
COc1ccc(-n2cc(-c3ccccc3)[nH]c2=S)c(OC)c1 | 1.4% | 4.6% | i | i
O=C(COc1ccccc1Br)NCc1ccco1 | 1.0% | -9.8% | i | i
O=C(c1ccccc1)C1OC1C(=O)c1ccccc1 (stereo unspecified) | -46.1% | 13.0% | i | i
CC(C)c1ccc(C2CC(c3ccc(Br)cc3)=NN2C(N)=S)cc1 (stereo unspecified) | -13.2% | -6.4% | i | 10µM*
